# PubChem BioAssay AID1508600 (Functional Genomics Laboratory (NCATS/FGL), 2020)
# Out of some 53,000 sequences screened, about 3,700 (7%) were called active. This excerpt belongs to a sample that is enriched for actives. A number with no mark means an inactive call.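 Rule for the calls: active = gene knockdowns whose robust z-score for IL-1 alpha signal is at least 2 or at most -2, so actives lie on both sides; inactive = the rest.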
# Assay: Components of the Cytosolic LPS Sensing Pathway: Gene Identification via Genome-wide siRNA Screen;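 note: robust z of the log signal after scaling to non-targeting control siRNA wells of the plate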
# Conditions: RAW264.7 macrophages, IL-1a HTRF, actives lie on both sides, screened at 100 nM (by protocol), cells primed 5 h with Pam3CSK4 first
# Outline: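 RAW264.7; siRNA 100 nM final, RNAiMAX, 48h 37 degrees C; Pam3CSK4 5 h; LipidA + TransIT-TKO 24 h; IL-1a HTRF; CellTiter-Glo viability; robust z vs negative-control median.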
row,Sequence,z-score
1,GGCAACUUUGUUAUAUACATT against Ctr9,0.212
2,CCCUAAGCUCUGUUCCCAGTT against Olfr371,-0.561
3,CGAGAAGUACAAAAGGGAGTT against Ccdc103,-0.768
4,CCUUAUCUCUACCAUCGGUTT against Hyal2,0.0745
5,CUGUAAGGCGGAUAAGACCTT against Pantr1,-1.42
6,GGAGGAACCUAAUUGAAUGTT against Cmbl,0.183
7,GGCAAAUUCGAAAUAGACATT against Evx2,0.227
8,UCUUACACUUCGUGUUCCATT against Gpr6,3.12 (active)
9,GGAAACCAGACUUUCCCUATT against Vmn1r43,-0.18
10,GCCUCUUCAAUCACAUUUATT against Atp6v0a4,3.27 (active)
11,GCAAGGAAGGAUAUUACACTT against Mmp24,1.34
12,GGAGUUUGAACAUAUGAAGTT against Rcn1,-0.417
13,GGAUAACUGUAACAGCCCGTT against Ly6g6c,-2.12 (active)
14,GCUUUGUUGGGAGUGAAAUTT against Olfr728,-2.11 (active)
15,CCGAGGAGAACACUUGUAGTT against Opn4,-2.54 (active)
16,GCUACGGAUGCUUUUCAAATT against Ube2i,-0.351
17,CCAUUCGAUACCUCGUGCATT against Dhps,-0.249
18,GCUGGAGUUUCAGUCAAGGTT against Ctso,-0.355
19,GGAUUUAUUUCCGAUUCGATT against Nalcn,-0.0152
20,GCUGACUCCGUGUUUUUAATT against Arhgef18,-0.539
21,CCGGAAAUUUUCUUUGCCCTT against Sec23ip,-1.12
22,GGACAUGUGUAAAUAAUCATT against En2,3.4 (active)
23,GGGUGACCUUUACGUCUUCTT against Reep1,0.0877

row,Sequence,z-score
1,GCAUCCUUGACCGAUACUATT against Psmb2,-2.78 (active)
2,GCUUUUAGAAUAAAGCUGATT against Fgl2,0.75
3,GCCCAGCAUGGAUAGAUUATT against Mis18bp1,0.466
4,GGUUAUGUCGCUAAGGAAATT against Tmem50a,-0.392
5,GGGAUACAGAUUUUGUUUATT against Olfr1261,-0.116
6,CCAAGUAAGGACUAUAGAGTT against Gpatch2,-1.02
7,GCCCUGGCAUGCUAACAAATT against Prpf3,-0.749
8,GGUUGGCUUGGAAAUGGGATT against Nanos2,1.7
9,GCUUUGUUUGAAAAUGCGATT against Nrde2,-0.66
10,GCAAGUCCUACAAUACAACTT against Tk1,5.5 (active)
11,CGCCGGAAGUUCUACCACUTT against Tmem205,0.223
12,GGUUAACAUUUUCAGUCAUTT against Itga2,-0.986
13,GGUCAUCUCCAAACCCUCCTT against Rbpj,1.51
14,GCUUAAUCCUUAGUCAGCATT against F2rl2,-0.591
15,CCAAGUGCUAAACAAGACATT against Spata31,1.06
16,GGCAAAGUAUAAAGAAGUATT against Gkap1,2.23 (active)
17,CGGAUCCUACGGAAUUACGTT against Fpgs,0.99
18,CGGUUUCUUACCAGCAAUUTT against Mgmt,-0.237
19,GCCGGAUAACAUCAGACACTT against Rmnd1,-0.146
20,GGCAGAUGUACUGAUUAAATT against Tmprss11g,1.05
21,GCCAGCGACCUUUAGUACATT against Cmtm1,2.08 (active)
22,GGAGAGUCCAUACCAGAACTT against C1qa,0.0536
23,GGAAGUCGGGCAAAUACAATT against Tacstd2,5.77 (active)

row,Sequence,z-score
1,GGAGGCCAAGCAGAAAGAGTT against Kars,0.184
2,GAGAACGCGUUUUUGGGACTT against Defa5,1.66
3,GGAUCCAGAAAGUCCAGAUTT against Nt5c3b,0.918
4,GGUUCAUUGUGUCUCUGGCTT against Grk1,-0.378
5,GGAAACAGGUCUGUCCCAATT against Ankle1,-2.22 (active)
6,GGUGUGAUUGAAGAAGCGGTT against Gpr37,-0.463
7,GGAAGACCCUAAUCUAGUCTT against Cox5b,2.1 (active)
8,GGAUUGGCAAGCAGCUAACTT against Dnase2a,-2.08 (active)
9,GGUGUUACCCUCCUUAGAGTT against Tmem230,-1.03
10,GCCGUUUUAAGAUACCGAUTT against Pde1c,0.642
11,GGCUGUUUGCCAAAAAAAATT against Ppp1r16a,-0.36
12,GGGUAUUAAGCAGGGAUCGTT against 1810009A15Rik,1.11
13,GCUGGAAUAUCAUUUCCCATT against Pdpk1,-1.01
14,GGCUUACACAAAAAUCUGUTT against Camk2d,-0.36
15,GGAGGAGAAGAAACACCUGTT against Klc1,-1.73
16,GGGACUUAUGUCCAGGAAGTT against Agap3,-1.09
17,GGACUGAGGAGAGCAAUAUTT against Cts6,-1.29
18,CCGUUAGAGCUGUUAUUUUTT against Olfr556,0.959
19,GGCUGCACACAAUAUGAACTT against Mrm2,0.134
20,GGUAGCUCUGAGACAAUUCTT against Pkhd1l1,0.857
21,GCCUUUUGUACUAAGGUCCTT against Zfp715,1.65
22,GGAGUAGCAAAGAACUGCUTT against Arpc4,-0.762
23,GGCACCAAGCUCGAUGAUGTT against Sh3gl2,-1.41
